The record followed here is PubChem BioAssay.

One experiment has as its target Albumin (Bos taurus) (UniProt P02769). In words: bovine serum albumin binders on microarray, profiling panel, artefact control for SMM control protein annotation, biochemical, small-molecule microarray, Alexa647 label, 635/667 nm fluorescence (AID 1118).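 Note: score merges 667 nm emission intensity and signal-to-noise per printed compound spot.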 Conditions: BSA-A647 binding, fluorescence 635 nm, higher = more signal.
Experiment [1] can be described thus: small-molecule microarray binders of probe aXIP, primary screen, biochemical, NeuroSMM set, 635/667 nm fluorescence (AID 1119).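 Note: probe is the protein aXip251-270 applied at 1 µg/mL to compound-printed slides; binding of probe to printed compounds measured as 667 nm fluorescence plus signal to noise.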 Conditions: higher = more signal, called active from +8 up or from −8 down.
Experiment [2] is described as follows: small-molecule binders of probe aNOTCH3, primary screen, biochemical, small-molecule microarray, 635/667 nm fluorescence (AID 1120).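 Note: probe is a biotin-tagged antibody raised against NOTCH3 rather than NOTCH3 protein; score merges spot fluorescence near 667 nm with spot signal to noise.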 Conditions: higher = more signal.
A short description of experiment [3]: small-molecule binders of probe aNOTCH2, primary screen, biochemical, small-molecule microarray, 635/667 nm fluorescence (AID 1121).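 Note: score merges feature fluorescence read at 667 nm with its signal to noise.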 The settings on record: higher = more signal.
Experiment [4] addresses Carbonic anhydrase 2 (Homo sapiens) (UniProt P00918). In words: CAII small-molecule binders, profiling panel, biochemical, small-molecule microarray, Alexa647-labelled CAII (AID 1122). Conditions: CAII-A647 binding fluorescence, higher = more signal.
Experiment [5] in a line: COS7 lysate on small-molecule microarray, probe aHis, 635 nm (AID 1123).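 Note: z-score combines 667nm fluorescence intensity with signal-to-noise per printed compound spot.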 The settings on record: COS7 cell lysate, fluorescence, higher = more signal.
A short description of experiment [6]: compound binding in COS7 lysate, probe aLAP1, primary screen, cell lysate, small-molecule microarray (AID 1124).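 Note: lysate comes from COS7 cells expressing LAP1 and is applied at 0.3 µg/mL; score merges spot fluorescence near 667 nm with signal-to-noise over triplicate slides.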 Conditions: probe aLAP1, fluorescence, higher = more signal.
Another experiment relates to Sam68 (KHDRBS1). In words: Sam68 small-molecule binders, primary screen, biochemical, small-molecule microarray, 635 nm fluorescence (AID 1125).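 Note: score merges 667 nm channel intensity with signal to noise over triplicate slides.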 The settings on record: small-molecule microarray binding, higher = more signal.
In experiment [7] the test system is Chordin-like protein 2 (CHRDL2). In words: CHRDL2 small-molecule binders, primary screen, biochemical, small-molecule microarray, 635 nm fluorescence (AID 1126).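 Note: printed compound slides probed with Chrdl2 protein at 4 µg/mL for 1 h at 4 C; score merges 667 nm emission intensity with signal to noise over three replicate slides.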 Conditions: small-molecule microarray binding, fluorescence 635 nm; higher = more signal.
For experiment [8], the target named is Concanavalin-A (Canavalia ensiformis) (UniProt P02866). In words: ConA small-molecule binders, primary screen, artefact control for SMM control protein annotation, biochemical, small-molecule microarray, Alexa647 label, 635 nm (AID 1127).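 Note: z combines 667 nm emission intensity with signal-to-noise across three replicate slides.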 Conditions: ConA-A647 binding fluorescence, higher = more signal.

Activity calls are given as the source filed them.

Chain of Albumin (Bos taurus) (P02769 whole entry, looked up): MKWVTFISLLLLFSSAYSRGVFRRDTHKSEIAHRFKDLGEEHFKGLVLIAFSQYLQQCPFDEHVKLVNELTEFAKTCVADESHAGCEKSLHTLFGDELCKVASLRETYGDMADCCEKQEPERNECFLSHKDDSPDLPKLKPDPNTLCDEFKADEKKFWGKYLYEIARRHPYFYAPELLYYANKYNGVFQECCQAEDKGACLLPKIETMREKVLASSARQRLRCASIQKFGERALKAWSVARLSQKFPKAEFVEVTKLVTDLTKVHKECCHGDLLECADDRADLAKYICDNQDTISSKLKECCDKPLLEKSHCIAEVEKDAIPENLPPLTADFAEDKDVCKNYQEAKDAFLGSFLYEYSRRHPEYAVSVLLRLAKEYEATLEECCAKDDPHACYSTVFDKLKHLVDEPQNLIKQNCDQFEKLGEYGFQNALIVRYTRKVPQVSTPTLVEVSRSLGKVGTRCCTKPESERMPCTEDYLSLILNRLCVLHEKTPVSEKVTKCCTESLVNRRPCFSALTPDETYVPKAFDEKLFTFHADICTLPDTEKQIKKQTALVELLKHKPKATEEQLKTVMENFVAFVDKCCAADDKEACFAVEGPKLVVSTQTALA
Chain of Concanavalin-A (Canavalia ensiformis) (P02866 whole entry, looked up): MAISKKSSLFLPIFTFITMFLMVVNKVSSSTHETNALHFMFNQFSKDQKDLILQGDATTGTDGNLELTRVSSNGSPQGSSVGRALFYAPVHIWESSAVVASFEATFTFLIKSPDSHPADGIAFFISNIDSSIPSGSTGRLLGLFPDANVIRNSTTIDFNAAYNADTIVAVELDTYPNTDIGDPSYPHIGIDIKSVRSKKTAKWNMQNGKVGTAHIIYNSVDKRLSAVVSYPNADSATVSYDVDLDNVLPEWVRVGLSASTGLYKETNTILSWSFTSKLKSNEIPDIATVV

For the molecule `N#Cc1ccc(NN2C(C(O)c3ccc(B(O)O)cc3)C=CC3CN(c4ccccc4)C(=O)C32)cc1` (stereo not given), the composite z-score in the experiment with Albumin (Bos taurus) was 0.813; in [2], -0.128; in experiment [3], -0.188; in experiment [4], 0.852; in experiment [5], 0.417; in experiment [6] it was -0.247. In addition, the composite z-score in the experiment on Sam68 (KHDRBS1) is 0.141; in experiment [7] it was -0.412; in experiment [8], 0.133. Besides, the composite Z-score in experiment [1] is -0.254 (inactive).
In the case of `COCCCNC(=O)[C@@]1(Cc2ccccc2I)c2ccccc2C(=O)N(Cc2ccccc2OC)[C@H]1c1ccc(CO)cc1`, the composite z-score with Albumin (Bos taurus) is -0.685; in [2] it was -0.134; in [3], -0.14; in experiment [4], 0.542; in experiment [5], 2.31; in experiment [6] it was -0.143. Further, the composite z-score was 0.614 with Sam68 (KHDRBS1), -1.82 in experiment [7] and 0.911 in [8]. Besides, the composite Z-score in [1] was 0.0679 (inactive).
Consider `COc1ccc(-c2cc3c(c(CCc4ccccc4)n2)[Si](C(C)C)(C(C)C)O[C@H]3c2ccccc2)cn1`, for which the composite z-score was -0.425 with Albumin (Bos taurus); -0.0221 in experiment [2]; -0.162 in [3]; -0.299 in experiment [4]; -0.405 in experiment [5]; 0.0028 in [6]. Further, the composite z-score with Sam68 (KHDRBS1) is -0.605; in experiment [7] it was -0.315; in [8] it was 0.571. The composite Z-score in [1] was -0.161 (inactive).
In the case of `CCCC=C(CCC)[C@@H](NC(=O)c1ccc(C(=O)OC)cc1)c1ccc(C(=O)OC)cc1`, the composite z-score with Albumin (Bos taurus) turned out to be 0.781; in experiment [2], 0.0847; in [3], 0.0522; in experiment [4] it was 0.203; in [5], 2.45; in experiment [6] it was 0.718. The composite z-score in the experiment on Sam68 (KHDRBS1) was found to be 0.417; in [7], 0.031; in [8], 0.251. Besides, the composite Z-score in [1] is 0.0466 (inactive).
Take `Cc1ccc(S[C@]2(C(=O)NC3CC3)CC(=O)N(C3Cc4ccccc4C3)[C@@H]2c2ccc(CO)cc2I)cc1`: the composite z-score is -0.15 with Albumin (Bos taurus); -0.283 in experiment [2]; -0.121 in [3]; 0.535 in [4]; 0.897 in experiment [5]; 1.68 in [6]. The composite z-score in the experiment with Sam68 (KHDRBS1) is -0.5; in experiment [7], -0.486; in [8], 0.0714. The composite Z-score in experiment [1] is -0.216 (inactive).
Regarding `O=C1O[C@H](c2ccccc2)[C@H](c2ccccc2)N2[C@H]1[C@@H](C(=O)N1CCN(c3ncccn3)CC1)[C@]1(C(=O)Nc3ccc(C#CC4(O)CCCCCC4)cc31)[C@H]2c1ccc(O)cc1`, the composite z-score with Albumin (Bos taurus) was 0.605; in experiment [2] it was 0.0556; in [3], -0.162; in experiment [4], 0.673; in [5], 1.28; in experiment [6], 0.329. The results for the composite z-score (in the experiment on Sam68 (KHDRBS1); in experiment [7]; in experiment [8]) were 1.31, -0.0362 and 0.946, respectively. Further, in experiment [1], the composite Z-score is -0.019 (inactive).
In the case of `COc1ccc([Si](C)(C)[C@@H]2[C@@H](CC(=O)N3CCC[C@H]3CO)O[C@]3(C(=O)N(Cc4cccc(N5C(=O)c6cccc7cccc5c67)c4)c4ccccc43)[C@H]2C)cc1`, the composite z-score is 0.601 with Albumin (Bos taurus); -0.0701 in experiment [2]; -0.166 in experiment [3]; 0.394 in experiment [4]; 0.386 in [5]; 0.104 in experiment [6]. The composite z-score in the experiment with Sam68 (KHDRBS1) was 0.905; in experiment [7], 0.568; in [8] it was 1.13. Further, in experiment [1], the composite Z-score is 0.681 (inactive).
On to `C=CC[C@]1(C(N)=O)N=C(c2ccc(OCCCO)cc2)O[C@H]1c1ccccc1N=[N+]=[N-]`, for which the composite z-score with Albumin (Bos taurus) was 0.601; in experiment [2], 0.067; in experiment [3], -0.0586; in experiment [4] it was 0.79; in experiment [5], 2.53; in experiment [6], 0.87. Also, the composite z-score stood at 0.994 in the experiment with Sam68 (KHDRBS1), 0.783 in experiment [7] and 0.883 in [8]. Besides, the composite Z-score in experiment [1] is 1.13 (inactive).
Regarding `CC(C)(C)OC(=O)N1[C@@H](C=C(Br)Br)COC1(C)C`, the composite z-score is -0.121 with Albumin (Bos taurus); 0.0522 in experiment [2]; -0.104 in experiment [3]; -0.0481 in experiment [4]; 0.259 in [5]; 0.136 in [6]. Besides, the composite z-score in the experiment on Sam68 (KHDRBS1) was found to be 0.839; in experiment [7], 0.644; in experiment [8], 0.556. Also, the composite Z-score in [1] is 0.274 (inactive).
`C=CCC(OC(C)=O)[C@@H]1[C@@H](N(Cc2cccc3ccccc23)C(=O)c2ccc(C)cc2)c2cc(OCCCO)ccc2N1C(=O)Cc1ccc2ccccc2c1` (stereo not given in full): the composite z-score was 0.706 in the experiment with Albumin (Bos taurus); -0.0044 in [2]; -0.149 in [3]; 0.15 in experiment [4]; 0.738 in experiment [5]; -0.0124 in [6]. Also, the composite z-score was -1.29 with Sam68 (KHDRBS1), 0.0854 in [7] and -0.0292 in experiment [8]. For the same molecule, in experiment [1], the composite Z-score was -0.758 (inactive).
Take `CCCCCCc1nc(Cc2cc(OC)c(OC)c(OC)c2)c(C)c2c1[Si](C(C)C)(C(C)C)OC2`: the composite z-score is -0.287 in the experiment with Albumin (Bos taurus); -0.13 in experiment [2]; -0.178 in experiment [3]; -0.0168 in experiment [4]; 0.0854 in experiment [5]; -0.251 in [6]. For the same molecule, the figures for the composite z-score (in the experiment on Sam68 (KHDRBS1); in experiment [7]; in experiment [8]) were 0.294, 0.19 and 0.0356, respectively. Besides, the composite Z-score in [1] is 0.108 (inactive).
On to `CC(C)c1ccc(NN2C(C(O)c3ccccc3)C=CC3C(=O)N(c4ccccc4)C(=O)C32)cc1` (stereo not given), for which the composite z-score with Albumin (Bos taurus) is 0.834; in experiment [2], 0.216; in [3] it was -0.0194; in experiment [4] it was 0.574; in experiment [5] it was 1.79; in experiment [6], -0.191. In addition, the composite z-score with Sam68 (KHDRBS1) is 1.32; in experiment [7] it was -0.747; in [8], 1.12. The composite Z-score in experiment [1] was -0.175 (inactive).
Regarding `C[C@]1(C(=O)O)c2ccccc2C(=O)N(Cc2cc(C(F)(F)F)cc(C(F)(F)F)c2)[C@H]1c1ccc(CO)cc1`, the composite z-score with Albumin (Bos taurus) is 0.514; in experiment [2], 0.0426; in experiment [3], -0.106; in experiment [4], 0.728; in experiment [5], 0.516; in [6], -0.178. In addition, the composite z-score in the experiment on Sam68 (KHDRBS1) was 0.666; in experiment [7], -0.833; in experiment [8], 0.928. The composite Z-score in experiment [1] was 0.365 (inactive).
